{"source": "PubChem BioAssay (NCI)", "note": "The panel holds about 83,000 compounds, 20% with a hit somewhere; the sample as a whole holds those more often.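 Single-dose data. Exposure time 48 hours. Values below 10 considered active.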 Calls of active or inactive are those of the source."}
{"tested_on": "HL-60(TB) leukemia", "experiment": "NCI-60 one-dose screen, 48 h (100 = growth as untreated, 0 = no growth, -100 = all killed)", "conditions": "10 µM unless noted"}
{"smiles": "COc1ccc(-c2cc3c4c(nc5ccccc5c4c2)CC(c2cc(OC)c(OC)c(OC)c2)O3)cc1", "note": "(stereo not given)", "growth": "106% (inactive)"}
{"smiles": "Nc1nc(Nc2ccccc2SSc2ccccc2Nc2nc(N)nc(-c3cccs3)n2)nc(-c2ccsc2)n1", "growth": "-7.94% (active)"}
{"smiles": "Cc1cc(C(=O)c2ccccc2)c(C)c2c1[nH]c1ccc(Cl)cc12", "growth": "1.08% (active)"}
{"smiles": "O=C1/C(=C/c2cccc3cnccc23)Cc2cc(F)ccc21", "growth": "105% (inactive)"}
{"smiles": "O=C1CSC(c2c(F)cccc2Cl)N1NC(=O)C(O)(c1ccccc1)c1ccccc1", "note": "(stereo not given)", "growth": "98.3% (inactive)"}
{"smiles": "CC(=O)Nc1ccc(-n2c(O)c(/C=N/NC(=O)Cc3ccccc3Nc3c(Cl)cccc3Cl)sc2=S)cc1", "growth": "99% (inactive)"}
{"smiles": "c1cc(C2CCCCC2)ccc1-c1cnc2nonc2n1", "growth": "-27.3% (active)"}
{"smiles": "O=c1oc2ccc(I)cc2c(=O)n1-c1ccc(Cl)cc1F", "growth": "-47.1% (active)"}
{"smiles": "COc1ccc(-c2nnc(SCC(=O)NC3=NN=C(c4ccccc4)CS3)o2)cc1", "growth": "90.9% (inactive)"}
{"smiles": "CCN1C(=O)N(CC)C2C1NC(=S)N2/N=C/c1ccc(OC)cc1", "note": "(stereo not given)", "growth": "-12.1% (active)"}
{"smiles": "COc1cc(C(=O)/C=C/c2c(-c3cccs3)nc3sc(C)cn23)cc(OC)c1OC", "growth": "-18.4% (active)"}
{"smiles": "COc1ccc(-c2cc(-c3ccc(Cl)cc3)c(C#N)c(=O)n2CCCCCC(=O)Nc2ccccc2N)cc1", "growth": "-14.5% (active)"}
{"smiles": "CCn1cc(C(=O)O)c(=O)c2cc(F)c(N3CCN(S(=O)(=O)c4ccc(OC)c(OC)c4)CC3)cc21", "growth": "91.3% (inactive)"}
{"smiles": "CCc1ccc2c(c1)N(CCO)C1=C(C(=O)OC1)C2c1cccc(Cl)c1", "note": "(stereo not given)", "growth": "-19.4% (active)"}
{"smiles": "C=C(C)[C@@H]1CC[C@]2(COC3CCCCO3)CC[C@]3(C)[C@H](CC[C@@H]4[C@@]5(C)C=C(C=O)C(=O)C(C)(C)[C@@H]5CC[C@]43C)[C@@H]12", "note": "(stereo not given in full)", "growth": "-25.8% (active)"}
{"smiles": "COc1ccc(/C(=C\\c2cc(OC)c(OC)c(OC)c2)C(=O)N2CCNCC2)cc1", "growth": "98% (inactive)"}
{"smiles": "Cc1cccc2cc(/C=C/C(=O)/C=C/c3ccc(Cl)cc3)c(=O)[nH]c12", "growth": "44.2% (inactive)"}
{"smiles": "CC(=O)NCCCS(=O)(=O)O", "growth": "102% (inactive)"}
{"smiles": "COc1cccc(-c2[nH]c(=S)ncc2C(=O)c2ccccc2)c1", "growth": "78.2% (inactive)"}
{"smiles": "CCCCCCN(CCCCCC)CC(O)c1cccc2ccc(Cl)cc12", "note": "(stereo not given)", "growth": "69.5% (inactive)"}
{"smiles": "O=[N+]([O-])c1ccc(-c2ncc(-c3ccc(Br)cc3)o2)cc1", "growth": "76.6% (inactive)"}
{"smiles": "COc1ccc(C(=O)NC(=O)Nc2ccc3c(c2)NC(=O)/C3=C\\c2[nH]c(C)c(CCC(=O)O)c2C)c(F)c1", "growth": "43.2% (inactive)"}
{"smiles": "Cc1ccc(-c2cnc3sc(C(=O)NCCc4ccccc4)c(C)n23)cc1", "growth": "97.9% (inactive)"}
{"smiles": "CC([C@H]1CCC2C3CCC4C[C@@H](N)CC[C@]4(C)C3CC[C@@]21C)N(C)C", "note": "(stereo not given in full)", "growth": "30.6% (inactive)"}
{"smiles": "COc1ccc(/C(=C2\\O[C@@H]([C@H](O)CO)[C@H]3OC(C)(C)O[C@@H]23)c2cc(OC)c(OC)c(OC)c2)cc1O", "growth": "-2.8% (active)"}
